Cav32 inh: inhibitors of human Cav3.2 T-type calcium channel; B-score at 10 µM; O95180; 100,000 tested, 4% active; Cav3.2-expressing cells, Fluo-4 calcium fluorescence FDSS; hits give low values;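 active = single-dose well whose peak fluorescence ratio is a statistical outlier from its plate by either plate-standardised score or position-corrected B-score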
CYP2C19 act: activators of human cytochrome P450 2C19 | P33261 | recombinant CYP2C19, luciferin-H EGE luminescence; hits give high values; 0 = fully inhibited enzyme, 1 = untreated enzyme | activation factor at 5 µM | 96,000 tested, under 10 active;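 active = activation factor of at least 2 at 5 µM in the primary screen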;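 note: 0 = wells with 2.5 mM tranylcypromine and 1 = vehicle-only wells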
Target sequence (P33261 whole entry, looked up): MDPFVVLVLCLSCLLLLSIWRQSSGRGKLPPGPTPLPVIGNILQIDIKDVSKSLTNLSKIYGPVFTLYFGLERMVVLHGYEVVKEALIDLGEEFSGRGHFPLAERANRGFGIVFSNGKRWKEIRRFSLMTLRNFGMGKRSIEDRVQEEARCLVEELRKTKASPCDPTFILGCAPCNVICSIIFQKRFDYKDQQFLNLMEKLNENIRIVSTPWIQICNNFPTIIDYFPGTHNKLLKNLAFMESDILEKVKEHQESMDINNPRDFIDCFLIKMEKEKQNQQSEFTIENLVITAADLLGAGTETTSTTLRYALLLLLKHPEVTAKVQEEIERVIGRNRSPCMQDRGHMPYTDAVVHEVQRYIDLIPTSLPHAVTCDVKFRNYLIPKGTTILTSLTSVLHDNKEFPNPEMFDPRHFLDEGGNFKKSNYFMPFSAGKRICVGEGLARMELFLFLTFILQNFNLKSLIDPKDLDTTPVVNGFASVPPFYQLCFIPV
CYP2C9 inhib: blocks human cytochrome P450 2C9; 96,000 tested, 20% active; AID 777; inhibition, % at 5 µM; P11712; CYP2C9 Supersomes, luciferin-H conversion, luminescence;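 active = blocking of liver enzyme CYP2C9 beyond about 50% at 5 µM, limit read from the data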
CYP2C19 inh: blocks human cytochrome P450 2C19 | CYP2C19 Supersomes, luciferin-H EGE luminescence, 30 min | inhibition, % at 5 µM | 96,000 tested, 21% active;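 active = CYP2C19 inhibition above a set limit at 5 µM in the primary screen, cut at about 50% in these data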;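 note: plate controls were negative control wells for no effect and 2.5 mM tranylcypromine positive control for full effect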
CYP2C9 act: CYP2C9 (human) activation; activation factor at 5 µM; AID 1024; recombinant CYP2C9, luciferin-H conversion, luminescence; hits give high values; factor 1 = untreated enzyme, 0 = blocked; 96,000 tested, 1.4% active;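 active = activation factor of 2 or more for CYP2C9 at a 5 µM dose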;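 note: 0 = sulfaphenazole-blocked wells and 1 = vehicle-only wells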
* = called active by the depositor; / = no result given. This is a sample that favours compounds with a hit; in the whole collection about 27% have one here.

SMILES	Cav32 inh	CYP2C19 act	CYP2C9 inhib	CYP2C19 inh	CYP2C9 act
Oc1ccc2oc3c(c2c1/C=N/n1cnnc1)CCCC3	-0.47	0.5	63*	48	0.4
COc1ccc(-c2noc(CSc3nc4ccccc4c(=O)n3-c3ccc(C)cc3)n2)cc1	/	0.4	66*	63*	0.3
S=c1[nH]nc(C2COc3ccccc3O2)o1 (configuration not stated)	0.25	0.9	50	6	0.5
CCOC(=O)c1ccc(N/C(=N\S(=O)(=O)c2ccccc2C)c2ccccc2)cc1	-1.9	0.8	31	23	0.7
COc1ccccc1N1C(=O)CCC1(C#N)c1ccc(Br)cc1 (configuration not stated)	-0.55	0.4	69*	59*	0.3
COc1ccc(CCN2C(=O)CC(NCCc3ccc(S(N)(=O)=O)cc3)C2=O)cc1OC (configuration not stated)	1.3	1	30	4	0.7
c1ccc(C2(CNc3ccccn3)CCCC2)cc1	-0.55	0.5	44	55*	0.6
O=C(C1CC1)N1CCc2cc(S(=O)(=O)NCC3COc4ccccc4O3)ccc21 (configuration not stated)	-3	0.3	52*	72*	0.5
Cc1cc(Cl)c(OCCCSc2nc(C)cc(=O)[nH]2)c(Br)c1	0.17	0.9	26	9	0.7
CCOC(=O)C1=C(C)N=C2SC(C)C(=O)N2C1c1ccc(OC(C)=O)c(OC)c1 (configuration not stated)	-2	/	/	/	/
NS(=O)(=O)c1ccc(CNC(=O)NC2(c3ccccc3)CC2)cc1	-0.0049	0.9	20	9	0.8
CCn1c(SCc2ccccc2Cl)nc2ccccc21	-0.46	0.6	-19	39	1.2
CC(C)CC1C(C#N)=C(N)Oc2n[nH]c(-c3cccs3)c21 (configuration not stated)	0.8	0.3	22	67*	0.8
O=C(Nc1ccccc1)OCc1ccccn1	1.4	0.5	9	51*	0.9
C=CCOc1ccc2c(c1)C(=NO)c1cc(OCC=C)ccc1-2	0.51	0.7	82*	33	0.2
COc1ccc(NC(=O)CSc2[nH]c(=O)cc(C)c2C#N)cc1OC	-0.36	0.7	33	34	0.7
CCOc1ccc(N2CCn3c2nc2c3c(=O)n(CCc3ccccc3)c(=O)n2C)cc1	/	1	22	2	0.8
COc1ccc(-c2cc(C(=O)NCc3cccnc3)no2)cc1	1.6	0.8	58*	20	0.4
C=C1CCN([C@H](C(=O)O)C(C)C)S(=O)(=O)c2ccccc21	0.32	/	/	/	/
Cc1cc(-c2[nH]nc3c2C(c2ccsc2)C(C#N)=C(N)O3)c(C)s1 (configuration not stated)	-0.58	0.2	93*	84*	0.1
O=C(CC1(O)C(=O)N(C/C=C/c2ccccc2)c2ccccc21)c1ccccn1 (configuration not stated)	-4.3	0.1	82*	92*	0.2
Cc1sc2nc(SCC(=O)N3CCCC3)[nH]c(=O)c2c1C	0.2	1	24	-1	0.8
Cc1ccsc1C(=O)OCc1csc(-c2ccccc2)n1	-0.82	0.9	-6	6	1.1
O=C(OCC(=O)N(C1CCCCC1)C1CCCCC1)c1ccncc1	-0.57	0	65*	99*	0.3
COc1cccc(C2=CC(c3ccc(N(C)C)cc3)n3nnnc3N2)c1 (configuration not stated)	-0.48	1.1	-9	-11	1.1
SMILES	Cav32 inh	CYP2C19 act	CYP2C9 inhib	CYP2C19 inh	CYP2C9 act
COc1ccc(N(CC(=O)N2CCc3ccccc3C2)S(C)(=O)=O)cc1	/	0.8	1	18	1
CC(c1ccccc1)N1CCn2c(nc3cc(NC(=O)NC4CCCCC4)ccc32)C1 (configuration not stated)	-1.2	0.9	31	12	0.7
COc1ccc(OC)c(NC(=O)CSc2nnnn2-c2ccc3c(c2)OCO3)c1	0.34	1	-6	4	1.1
NC(=O)c1cnn2c(C(F)(F)F)cc(-c3ccc(F)cc3)nc12	0.37	1	-8	-3	1.1
O=C(CCNS(=O)(=O)c1cccs1)NCc1ccco1	-0.034	0.9	14	14	0.9
CCCCC(=O)c1c(O)c2ccccc2oc1=O	-1.2	1.1	21	-10	0.8
CN1CCN(CCCN2c3ccccc3Sc3ccc(C(F)(F)F)cc32)CC1	0.85	/	/	/	/
CC1=C(C(=O)N2CCc3ccccc32)C2(CCC(C)CC2)OC1=O (configuration not stated)	0.33	0.7	30	30	0.7
COC(=O)c1ccc(OC(=O)C2CC(=O)N(c3ccc(C)cc3C)C2)cc1 (configuration not stated)	0.32	1	-5	4	1
COc1ccc(C(=O)NC2CCN(C(=S)Nc3cc(C)ccc3C)CC2)cc1	-1.5	1	-10	0	1.1
Cc1cc(NC(=O)CN2CCCCC2C)no1 (configuration not stated)	-0.11	0.9	-7	6	1.1
CN(C)S(=O)(=O)c1cccc(C(=O)N2CCc3ccccc32)c1	/	0.8	17	17	0.8
Cc1ccccc1-n1c(SCC(=O)c2cc(C)n(C)c2C)nnc1-c1cccnc1	1.4	0.3	62*	67*	0.4
Cc1sc2ncn(CC(=O)OC(C)C(=O)NC(C)(C)C)c(=O)c2c1C (configuration not stated)	-0.24	0.3	27	67*	0.7
O=C1C2CC=CCC2C(=O)N1c1n[nH]c(-c2ccccc2)n1 (configuration not stated)	1.2	0.2	92*	80*	0.1
O=C(CSc1ccccn1)Nc1cccc(NC(=O)CSc2ccccn2)n1	-0.085	0.9	55*	13	0.4
CCOC(=O)N1CCN(C(=O)c2ccccc2NC(=O)COc2ccccc2C)CC1	/	0.3	56*	65*	0.4
CS(=O)(=O)N(CC(=O)Nc1ccccc1C(=O)NCCc1ccccc1)c1ccc2c(c1)OCCO2	-1.5	0.1	94*	87*	0.1
CCCC(=O)Nc1ccc2nc(SCC(=O)Nc3ccc(N4CCOCC4)c(Cl)c3)sc2c1	-0.031	0.6	69*	40	0.3
CCCCOCCCn1cnc2c([nH]c3cc(OC)ccc32)c1=O	1	0.6	13	43	0.9
COc1cc(/C=N/NC(=O)CCc2c(C)n[nH]c2C)ccc1O	-0.66	0.9	30	8	0.7
COc1ccc(S(=O)(=O)NN=C2CCCC2)cc1	-0.76	0.7	-6	32	1.1
COc1ccccc1-c1cc(C(=O)N2CCc3ccccc3C2)c2ccccc2n1	/	0.5	64*	48	0.4
Cn1c(SCc2nc(-c3ccc(Cl)cc3)no2)nnc1-c1ccccc1	-0.58	0.6	-22	37	1.2
Cc1ccc(C(=O)NC(=S)Nc2ccc(Oc3ccc(Cl)cc3)cc2)cc1	-0.99	0.9	22	6	0.8
CCCCCn1c(CN2CCN(C(=O)OCC)CC2)nc2c1c(=O)[nH]c(=O)n2C	0.54	1.1	-4	-10	1
Cc1ccc(C)c2[nH]c(=O)c(C(c3nnnn3Cc3ccco3)N3CCc4ccccc4C3)cc12 (configuration not stated)	-0.67	0	81*	95*	0.2
COc1ccc(N2CCN(C(=O)CCN3C(=O)c4ccccc4S3(=O)=O)CC2)cc1	0.75	1	14	4	0.9
CCCCCOC(=O)c1ccc(NC(=O)c2ccco2)cc1	/	0.2	94*	80*	0.1
O=C(NCCN1CCCC1)c1ccc(CS(=O)(=O)c2c(Cl)cccc2Cl)o1	-0.099	1.1	-6	-12	1.1
